# Screening data deposited in PubChem by National Center for Advancing Translational Sciences (NCATS).
# AmpC inh detg: qHTS Inhibitors of AmpC Beta-Lactamase (assay with detergent) | P00811 | AmpC hydrolysis of nitrocefin, absorbance 480 nm, 0.01% Triton | Potency, µM (highest dose often 114 µM), without a hit: at the top dose activity change, negative = inhibition, actives largely listed as inhibitors | 370,000 tested, 0.041% active | AID 485294, 2010;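 further: 0% = no-compound wells and -100% = no-enzyme wells; nearly all actives have a fitted effect of over 25% in size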
# Target sequence (P00811 whole entry, looked up): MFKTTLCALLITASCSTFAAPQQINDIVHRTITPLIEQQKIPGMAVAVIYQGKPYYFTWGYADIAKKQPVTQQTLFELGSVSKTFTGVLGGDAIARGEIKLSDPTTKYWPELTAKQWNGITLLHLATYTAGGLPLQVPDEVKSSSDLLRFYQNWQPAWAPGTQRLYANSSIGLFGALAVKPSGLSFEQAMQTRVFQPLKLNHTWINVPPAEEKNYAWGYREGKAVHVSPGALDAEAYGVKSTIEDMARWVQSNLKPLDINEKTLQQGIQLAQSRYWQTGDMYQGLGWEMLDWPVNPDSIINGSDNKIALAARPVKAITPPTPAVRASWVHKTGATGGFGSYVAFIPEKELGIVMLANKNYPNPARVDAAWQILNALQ
#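 20 mM phosphate pH 7.0 + 0.01% (detergent screen) or 0.0001% Triton X-100; 5.3 nM AmpC reagent; cpd preinc 15 min RT; nitrocefin (800 uM stock) to start; A480 q20 s × 4 min; Activity was normalised to no-enzyme and no-compound control wells.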
# AmpC inh no detg: qHTS Inhibitors of AmpC Beta-Lactamase (assay without detergent); P00811; 330,000 tested, 0.52% active; Potency, µM (doses to about 57.1 µM), for the others: top-dose activity change, negative = inhibition, actives largely listed as inhibitors; AmpC nitrocefin hydrolysis, absorbance 480 nm, 0.0001% Triton; AID 485341, 2010;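 further: plate controls were no compound for no effect and no enzyme for full effect; nearly all actives have a fitted effect of over 20% in size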
#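 20 mM phosphate pH 7.0 + 0.01% (detergent screen) or 0.0001% Triton X-100; 5.3 nM AmpC reagent; cpd preinc 15 min RT; nitrocefin (800 uM stock) to start; A480 q20 s × 4 min; Activity was normalised to no-enzyme and no-compound control wells.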
# Sm TGR block: qHTS Assay for the Inhibitors of Schistosoma Mansoni Peroxiredoxins; purified TGR, DTNB reduction, TNB absorbance 405 nm; 360,000 tested, 3% active; Potency, µM (top dose mostly 114 µM), inactives show top-dose activity change, negative = inhibition, most hits filed as inhibitors; further: nearly all actives have a fitted effect of over 60% in size
#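 Kinetic colorimetric format: TGR-catalysed, NADPH-driven DTNB reduction monitored via TNB absorbance. Enzyme dispensed at 20 nM; compound exposure 15 min at room temperature before reaction start.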
# Starred values were filed as active, the others as inactive; ? = inconclusive; . = not tested or not shown; ! = a repeat was not active. Sampled rows, rich in hits. Any-hit rate of the full collection: about 3.3%. The call rests on the fitted dose curve; in most records, active means well fitted curve in the direction sought with a large enough effect; inconclusive means small, poorly fitted or top-dose-only effect, or another doubt; inactive means no such curve, though single readings can be large; an effect the other way counts as inactive or inconclusive. Unless noted, on the % scale 0 is the no-effect control and ±100 the full control effect; potency means the concentration at half of the fitted maximal effect.
SMILES,AmpC inh detg,AmpC inh no detg,Sm TGR block
CCOc1ccc(-c2cn(-c3ccccc3OC)c(=S)[nH]2)cc1,4.6%,-32.2%,8.4%
O=C(Cn1ncc2c3ccccc3n(Cc3ccccc3)c2c1=O)NCCc1ccc(Cl)cc1,17.6%,.,-1.1%
CCCCOc1ccccc1C1CC(=O)Nc2ccc3ccccc3c21 (configuration not stated),11.7%,.,7.4%
Cc1ccccc1NC(=O)c1nc(S(C)(=O)=O)ncc1Cl,-8.8%,-9.3%,?
CCCN1C(C(=O)c2ccccc2)=C(OC(=O)COc2ccccc2)c2ccccc2S1(=O)=O,0.6%,.,11.2µM*
COc1cccc(-c2nn(C)c3sc(C(=O)NCc4ccc(C)o4)cc23)c1,8.4%,36.5%,8.91µM*
Cc1ccc(-c2nc(C#N)c(NCc3cccc4c3OCO4)o2)cc1,7.6%,0.316µM*,-1.2%
COc1ccc(C2NC(=O)NC(O)(C(F)(F)F)C2C(=O)c2ccc(F)cc2)cc1 (configuration not stated),-7.3%,0.3%,44.7µM*
C=CCN(CC=C)c1nc2ccccc2nc1C(C#N)C(=O)OC(C)C (configuration not stated),-14.3%,-11.9%,28.2µM*
CC(C)Oc1ccc(CNC(=O)CCn2c(=O)c3cccn3c3ccc(F)cc32)cc1,10.3%,.,-0.6%
Cc1cc(C)cc(-n2ccnc2SCC(=O)Nc2ccc(C)cc2C)c1,8.5%,.,3.7%
O=C(CN(c1ccccc1)S(=O)(=O)c1ccccc1)N/N=C/c1ccco1,-8.8%,-36.1%,-26.4%
Cc1cccc(NC(=O)CSc2nc3ccccc3nc2N2CCOCC2)c1C,25.5%,.,2.2%
Cc1onc(-c2ccccc2Cl)c1C(=O)Nc1ccccc1,2.2%,-11.0%,-6.7%
Cc1nc2c(c(C)c1CCC(=O)Nc1cccc(C(F)(F)F)c1)c(=O)n(C)c(=O)n2C,16.4%,.,7.0%
COc1cc(-c2noc(C)c2C#Cc2ccccn2)cc(OC)c1OC,?,50.1%,35.5µM*
CCCCOc1cccc(C(=O)NC(=S)Nc2ccc(Cl)c(C(=O)O)c2)c1,3.7%,-32.7%,0.0%
O=C(CCn1c(=O)sc2ccccc21)Nc1cccnc1,-1.6%,-8.1%,50.1µM*
C=CCc1ccc(OCc2ccc(C(=O)Nc3ccc(NC(C)=O)cc3)o2)c(OC)c1,0.8%,101.3%,44.7µM*!
COc1ccc(CNC(=O)Cn2ccc3cc(S(=O)(=O)N4CCCCCC4)ccc32)cc1OC,?,.,-0.1%
COC(=O)c1ccc(NC(=O)CC2C(=O)N(c3ccccc3)C(=O)N2Cc2cccs2)cc1 (configuration not stated),4.1%,.,7.0%
O=C(/C=C/c1ccco1)Nc1cccc(S(=O)(=O)N2CCOCC2)c1,?,-26.4%,-32.7%
CC(C)CC(=O)Nc1c(C(=O)N2CCN(c3ccccc3F)CC2)oc2ccccc12,-8.2%,.,-0.1%
C1=C(c2ccccc2)CCN(c2nc3ccccc3n3cnnc23)C1,-7.7%,0.8%,3.55µM*
Cc1ccc(/C=N/n2c(-c3cccc(Cl)c3)n[nH]c2=S)o1,-9.8%,-36.2%,-2.4%
SMILES,AmpC inh detg,AmpC inh no detg,Sm TGR block
CCOC(=O)N1CCC(NC(=O)c2cnn(-c3ccc(F)cc3)c2-n2cccc2)CC1,7.4%,.,1.5%
NC(=O)c1nsc(C(=O)N(c2cccc(F)c2)C(C(=O)NCc2ccccc2)c2ccc(O)cc2)c1N (configuration not stated),-6.5%,7.94µM*,?
CN(C(=O)c1nn(C)c2c1COc1ccccc1-2)c1cccc(C(F)(F)F)c1,10.1%,.,8.3%
COc1ccc(CCNCc2c(C(=O)O)c(C)n(Cc3c(F)cccc3Cl)c2C)cc1OC,-8.9%,.,-17.7%
O=C1C2C3C=CC(C4CC34)C2C(=O)N1Cc1ccccc1 (configuration not stated),-0.9%,3.0%,32.3%
CCn1cc2nc(SCC(=O)Nc3ccc(C)cc3)n(Cc3ccc(C)cc3)c(=O)c2n1,4.9%,.,-2.9%
COc1cc2cc(C(c3nnnn3Cc3ccc(F)cc3)N3CCCCCC3)c(=O)[nH]c2cc1OC (configuration not stated),?,68.5%,?
Cc1ccc(C)c(NC(=O)CC2NCCNC2=O)c1 (configuration not stated),-2.4%,.,7.4%
COc1ccc(N(Cc2cccs2)C(=O)c2ccc(Br)o2)cc1,17.8%,.,-2.7%
ClCc1nnc(-c2ccccc2)o1,-14.1%,-12.0%,50.1µM*
CCOc1cc2[nH]c(=O)n(CCCCC(=O)N3CCN(c4ccccc4OC)CC3)c(=O)c2cc1OCC,3.3%,.,-0.3%
